Measurements: PubChem BioAssay (NCATS)
Where “and” joins values, the source holds several entries; their conditions need not be identical. Equal values may be shown once. Inconclusive results are not listed. Calls of active or inactive are those of the source. Unless noted, calls follow the shape of the dose curve; as a rule, active = well fitted curve in the direction sought with a large enough effect; inconclusive = small, poorly fitted or top-dose-only effect, or another doubt; inactive = no such curve, though single readings can be large; an effect the other way counts as inactive or inconclusive.

Experiments:
[1] = molecular target: Phospholipid hydroperoxide glutathione peroxidase GPX4 (Homo sapiens) (UniProt P36969); assay: Primary qHTS Assay for Inhibitors of Recombinant Selenoprotein Glutathione Peroxidase 4 (GPX4) (AID 1845192); conditions: outcome: dose series up to 50 µM unless noted; also: nearly all actives have a fitted effect of over 65% in size
Sequence of Phospholipid hydroperoxide glutathione peroxidase GPX4 (Homo sapiens) (P36969 whole entry, looked up): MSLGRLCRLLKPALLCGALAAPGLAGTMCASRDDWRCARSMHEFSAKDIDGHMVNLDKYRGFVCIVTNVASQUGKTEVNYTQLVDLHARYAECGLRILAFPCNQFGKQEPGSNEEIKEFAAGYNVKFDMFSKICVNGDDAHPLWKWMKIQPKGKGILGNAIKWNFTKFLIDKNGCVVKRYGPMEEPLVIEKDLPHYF
How it was run: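 NADPH consumption, followed by fluorescence at 340/450 nm between 0 and 15 min, reports GPX4 activity via coupled glutathione reductase (100 nM). Enzyme 200 nM was pre-exposed to compound 30 min; 0.5 mM cumene hydroperoxide and 1 mM GSH served as substrates.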

7G8 = assay: qHTS profiling for inhibitors of Plasmodium falciparum proliferation (AID 504749); also: nearly all actives have a fitted effect of over 60% in size; also: potency is read from the fitted curve at half-maximal effect; conditions: P. falciparum in erythrocytes, SYBR Green DNA, 72 h; series mostly up to 12.8 µM
How it was run: (§1)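 Three-day growth assay of blood-stage parasites in erythrocytes (0.3% parasitemia, 2.5% hematocrit) at 37 C, 5% CO2, quantified by SYBR Green DNA staining after overnight detergent lysis.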

AA1029 = assay: as above; conditions: P. falciparum in erythrocytes, SYBR Green DNA, 72 h; series mostly up to 12.8 µM
How it was run: as §1

CP260 = assay: as above; conditions: P. falciparum in erythrocytes, SYBR Green DNA, 72 h; series mostly up to 12.8 µM
How it was run: as §1

CP268 = assay: as above; conditions: P. falciparum in erythrocytes, SYBR Green DNA, 72 h; series mostly up to 12.8 µM
How it was run: as §1

CP297 = assay: as above; conditions: P. falciparum in erythrocytes, SYBR Green DNA, 72 h; series mostly up to 12.8 µM
How it was run: as §1

DIV14 = assay: as above; conditions: P. falciparum in erythrocytes, SYBR Green DNA, 72 h; series mostly up to 12.8 µM
How it was run: as §1

DIV17 = assay: as above; conditions: P. falciparum in erythrocytes, SYBR Green DNA, 72 h; series mostly up to 12.8 µM
How it was run: as §1

ICS = assay: as above; conditions: P. falciparum in erythrocytes, SYBR Green DNA, 72 h; series mostly up to 12.8 µM
How it was run: as §1

TAB165 = assay: as above; conditions: P. falciparum in erythrocytes, SYBR Green DNA, 72 h; series mostly up to 12.8 µM
How it was run: as §1

W2 = assay: as above; conditions: P. falciparum in erythrocytes, SYBR Green DNA, 72 h; series mostly up to 12.8 µM
How it was run: as §1

[2] = molecular target: Dual specificity protein kinase CLK4 (Homo sapiens) (UniProt Q9HAZ1); assay: qHTS Assay for Inhibitors of CDC-like Kinase 4 (ADP-Glo Assay) (AID 1771); also: nearly all actives have a fitted effect of over 70% in size; also: potency is read from the fitted curve at half-maximal effect
Sequence of Dual specificity protein kinase CLK4 (Homo sapiens) (Q9HAZ1 whole entry, looked up): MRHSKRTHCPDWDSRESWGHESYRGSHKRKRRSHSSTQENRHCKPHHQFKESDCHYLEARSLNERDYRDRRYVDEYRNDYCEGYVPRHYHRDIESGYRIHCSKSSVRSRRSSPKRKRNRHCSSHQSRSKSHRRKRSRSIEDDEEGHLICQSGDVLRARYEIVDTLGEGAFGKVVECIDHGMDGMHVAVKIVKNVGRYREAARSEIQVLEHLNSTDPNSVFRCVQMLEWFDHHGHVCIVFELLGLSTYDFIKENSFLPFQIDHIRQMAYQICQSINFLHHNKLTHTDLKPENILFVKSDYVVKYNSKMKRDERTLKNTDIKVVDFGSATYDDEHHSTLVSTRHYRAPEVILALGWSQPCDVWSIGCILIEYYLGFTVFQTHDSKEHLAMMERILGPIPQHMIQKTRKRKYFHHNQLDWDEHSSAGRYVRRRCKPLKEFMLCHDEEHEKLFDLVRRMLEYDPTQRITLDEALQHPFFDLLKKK
How it was run: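 Kinase reaction: Clk4 at 25 nM, RS repeat peptide substrate at 100 uM, ATP at 1 uM, 1 hr, room temperature. Product ADP detected as luciferase signal via ADP-Glo.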

[3] = molecular target: DNA dC->dU-editing enzyme APOBEC-3G (Homo sapiens) (UniProt Q9HC16); assay: qHTS for inhibitors of Vif-A3G interactions: Validation (AID 588379); also: 0% is about no effect
Sequence of DNA dC->dU-editing enzyme APOBEC-3G (Homo sapiens) (Q9HC16 whole entry, looked up): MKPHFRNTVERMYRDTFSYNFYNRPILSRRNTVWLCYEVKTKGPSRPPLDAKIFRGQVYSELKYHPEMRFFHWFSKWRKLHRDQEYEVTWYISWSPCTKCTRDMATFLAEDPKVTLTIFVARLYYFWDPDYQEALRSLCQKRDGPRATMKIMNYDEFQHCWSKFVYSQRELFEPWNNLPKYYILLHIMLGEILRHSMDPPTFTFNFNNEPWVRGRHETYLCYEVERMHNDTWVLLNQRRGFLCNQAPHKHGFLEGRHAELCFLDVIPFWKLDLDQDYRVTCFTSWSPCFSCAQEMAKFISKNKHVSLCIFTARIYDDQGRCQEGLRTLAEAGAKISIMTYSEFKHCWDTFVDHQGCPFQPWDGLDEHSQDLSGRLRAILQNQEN
How it was run: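 HeLa cells stably expressing Vif and A3G-eYFP, 700 cells/well, incubated overnight at 37 deg C, then exposed to compound overnight at 37 deg C. Inhibition of Vif-mediated degradation read as increased yellow fluorescence (Ex 488/Em 500-530) by laser-scanning cytometry.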

[4] = molecular target: Bile acid receptor (Homo sapiens) (UniProt Q96RI1); assay: qHTS assay for small molecule antagonists of farnesoid X receptor signaling (AID 588526; calls by dose curve; also: % is scaled to controls: 0 for no effect and ±100 for the full control effect)
Sequence of Bile acid receptor (Homo sapiens) (Q96RI1 whole entry, looked up): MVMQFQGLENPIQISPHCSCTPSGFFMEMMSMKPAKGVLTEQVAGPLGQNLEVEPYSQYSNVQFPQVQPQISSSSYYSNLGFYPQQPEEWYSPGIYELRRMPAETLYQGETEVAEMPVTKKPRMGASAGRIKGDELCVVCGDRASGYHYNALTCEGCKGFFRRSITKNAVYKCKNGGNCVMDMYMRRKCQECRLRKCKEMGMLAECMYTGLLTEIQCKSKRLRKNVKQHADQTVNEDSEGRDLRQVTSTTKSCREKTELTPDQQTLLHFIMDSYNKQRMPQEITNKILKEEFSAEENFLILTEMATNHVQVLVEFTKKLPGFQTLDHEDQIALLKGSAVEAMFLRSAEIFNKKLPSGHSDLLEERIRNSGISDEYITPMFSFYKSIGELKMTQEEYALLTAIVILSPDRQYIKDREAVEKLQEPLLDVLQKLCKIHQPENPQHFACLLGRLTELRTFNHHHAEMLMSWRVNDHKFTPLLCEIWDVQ
How it was run: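 Beta-lactamase reporter antagonist mode: HEK293T FXR-UAS-bla cells, titrated compound, CDCA stimulation, 16 h 37 C, CCF4 dye 2 h RT. Data normalized to CDCA 50 uM and DMSO; Hill-fit IC50.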

[5] = molecular target: Glucocorticoid receptor (Homo sapiens) (UniProt P04150); assay: qHTS assay for small molecule agonists of glucocorticoid receptor signaling (AID 588532; active = well fitted curve in the direction sought with a large enough effect in the signal ratio, with a control signal flat; the % refers to the signal ratio;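 also: 100% = dexamethasone at 0.1 µM and 0% = DMSO only wells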); conditions: HeLa MMTV-bla, beta-lactamase ratio, agonist, 18 h; hits give high values; percent of dexamethasone control, DMSO zero
Sequence of Glucocorticoid receptor (Homo sapiens) (P04150 whole entry, looked up): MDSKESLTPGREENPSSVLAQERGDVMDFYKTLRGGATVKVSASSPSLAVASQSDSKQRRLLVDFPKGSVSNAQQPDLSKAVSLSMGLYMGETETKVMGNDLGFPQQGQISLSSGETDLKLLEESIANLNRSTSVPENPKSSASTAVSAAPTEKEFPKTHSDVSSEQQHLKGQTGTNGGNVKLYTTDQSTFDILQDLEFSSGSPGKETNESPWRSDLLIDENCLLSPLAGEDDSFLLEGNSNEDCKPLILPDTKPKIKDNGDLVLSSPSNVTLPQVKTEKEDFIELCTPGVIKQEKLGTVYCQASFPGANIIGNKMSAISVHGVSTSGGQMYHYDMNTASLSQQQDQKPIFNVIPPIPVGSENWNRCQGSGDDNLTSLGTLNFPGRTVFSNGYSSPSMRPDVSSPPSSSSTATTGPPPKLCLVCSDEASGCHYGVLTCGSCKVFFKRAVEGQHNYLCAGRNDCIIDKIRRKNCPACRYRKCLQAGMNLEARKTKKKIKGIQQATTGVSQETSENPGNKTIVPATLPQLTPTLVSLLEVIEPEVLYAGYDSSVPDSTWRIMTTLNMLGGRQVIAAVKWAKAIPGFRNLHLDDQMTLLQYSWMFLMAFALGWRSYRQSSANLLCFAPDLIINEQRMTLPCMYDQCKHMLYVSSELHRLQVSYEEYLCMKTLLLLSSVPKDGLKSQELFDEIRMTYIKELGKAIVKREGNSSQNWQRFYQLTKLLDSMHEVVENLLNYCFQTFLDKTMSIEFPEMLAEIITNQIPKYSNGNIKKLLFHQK
How it was run: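 Agonist-mode qHTS: GRE-driven beta-lactamase in HeLa cells exposed 18 h to titrated compounds (up to 92 uM), then CCF4 ratio read after 2 h at RT; Hill-fitted EC50, efficacy relative to 0.1 uM dexamethasone.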

[6] = molecular target: Glucocorticoid receptor (Homo sapiens) (UniProt P04150); assay: qHTS assay for small molecule antagonists of glucocorticoid receptor signaling (AID 588533; active = well fitted inhibition curve with a large enough effect in the signal ratio, with a control signal flat, not every such curve was filed as active; the % refers to the signal ratio;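 also: cells stimulated with 2 nM dexamethasone as agonist; % is scaled to controls: 0 for no effect and ±100 for the full control effect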)
How it was run: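 Antagonist-mode qHTS: compound titrations added to GRE-bla HeLa cells, then dexamethasone 2 nM final; 18 h, 37 C. CCF4 FRET fluorescence normalized to dexamethasone and DMSO; IC50 from Hill fit.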

[7] = qHTS assay for small molecule agonists of the antioxidant response element (ARE) signaling pathway (AID 651741; active = well fitted activation curve with a large enough effect in the signal ratio; the % refers to the signal ratio; also: potency is read from the fitted curve at half-maximal effect; as to activation: % of control where 0% means no effect)
How it was run: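 Seeding 2,000 ARE-bla HepG2 cells per well preceded a 5 h incubation at 37 C/5% CO2 and a 16 h compound exposure at 37 C. Beta-lactamase reporter activity was then quantified by fluorescence after 2 h with LiveBLAzer B/G FRET substrate.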

[8] = molecular target: Guanine nucleotide-binding protein G(i) subunit alpha-1 (Homo sapiens) (UniProt P63096); assay: qHTS Assay for Inhibitors of RGS12 GoLoco Motif Activity (Green Fluorophore) (AID 879);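 also: 0% = labeled peptide with Gαi1 and full inhibition = labeled peptide alone without protein; negative values mean loss of peptide binding seen as reduced polarization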
Sequence of Guanine nucleotide-binding protein G(i) subunit alpha-1 (Homo sapiens) (P63096 whole entry, looked up): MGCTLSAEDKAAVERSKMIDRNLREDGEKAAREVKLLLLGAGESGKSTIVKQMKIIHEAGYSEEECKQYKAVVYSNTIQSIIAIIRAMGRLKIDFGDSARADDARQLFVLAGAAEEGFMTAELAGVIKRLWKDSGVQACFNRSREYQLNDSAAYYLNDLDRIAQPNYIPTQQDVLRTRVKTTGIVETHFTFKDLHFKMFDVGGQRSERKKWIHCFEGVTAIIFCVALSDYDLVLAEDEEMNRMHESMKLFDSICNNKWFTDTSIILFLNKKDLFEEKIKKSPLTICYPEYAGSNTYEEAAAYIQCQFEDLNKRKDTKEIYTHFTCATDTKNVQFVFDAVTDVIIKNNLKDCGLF
How it was run: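 Fluorescence polarization assay: 50 nM Gαi1 with 10 nM FITC-labeled RGS12 GoLoco peptide in 10 mM Tris pH 7.5, 150 mM NaCl, 0.1 mM GDP, 0.05% NP40, 10 min at room temperature with compound.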

[9] = molecular target: Muscarinic acetylcholine receptor M1 (Rattus norvegicus) (UniProt P08482); assay: qHTS Assay for Antagonists of Acetylcholine Muscarinic M1 Receptor: Kinetic Measurement of Intracellular Calcium Response (AID 943);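 also: Fluo-4 calcium signal as peak divided by basal fluorescence over 4 min; nearly all actives have a fitted effect of over 75% in size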
Sequence of Muscarinic acetylcholine receptor M1 (Rattus norvegicus) (P08482 whole entry, looked up): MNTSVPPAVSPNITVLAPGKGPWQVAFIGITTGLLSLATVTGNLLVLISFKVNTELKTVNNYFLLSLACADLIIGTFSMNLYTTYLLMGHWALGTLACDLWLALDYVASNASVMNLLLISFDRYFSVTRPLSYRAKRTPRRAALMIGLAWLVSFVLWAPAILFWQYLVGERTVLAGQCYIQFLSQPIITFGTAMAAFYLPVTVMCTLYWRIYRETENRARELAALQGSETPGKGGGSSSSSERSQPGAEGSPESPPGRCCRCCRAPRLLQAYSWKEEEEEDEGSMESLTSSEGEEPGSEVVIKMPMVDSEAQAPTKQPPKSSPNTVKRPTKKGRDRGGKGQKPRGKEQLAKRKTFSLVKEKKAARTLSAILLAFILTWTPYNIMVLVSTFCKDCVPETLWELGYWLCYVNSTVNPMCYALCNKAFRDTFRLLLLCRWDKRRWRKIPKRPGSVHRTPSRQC
How it was run: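 Intracellular calcium flux, recorded with Fluo-4 in a kinetic plate reader, served as signal; the response to carbachol at EC80 (100 nM final) was taken as maximal over minimal fluorescence after a 10 min compound pre-incubation in rat M1-CHO cells.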

[10] = molecular target: Muscarinic acetylcholine receptor M1 (Rattus norvegicus) (UniProt P08482); assay: qHTS Assay for Antagonists of Acetylcholine Muscarinic M1 Receptor: Measurement of IP-One Response (AID 944); also: nearly all actives have a fitted effect of over 75% in size
How it was run: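 Steps: plate transfected CHO-M1 cells overnight; add test compound, 10 min; add carbachol (200 nM, EC80) in stimulation buffer with LiCl; incubate 30 min; add labelled IP1 tracer and anti-IP1 antibody in lysis buffer; read HTRF after 10 min.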

C[C@@H]1CCC[C@H](C)N1NC(=O)c1ccc(Cl)c(S(N)(=O)=O)c1
inactive: outcome [1] | Potency (7G8) | Potency (AA1029) | Potency (CP260) | Potency (CP268) | Potency (CP297) | Potency (DIV14) | Potency (DIV17) | Potency (ICS) | Potency (TAB165) | Potency (W2)

COc1cccc(Cn2c(=O)c(-c3ccccc3)nc3cnc(N4CCN(C)CC4)nc32)c1
inactive: Potency [2]

Cc1nc2cnc(Nc3ccccc3)nc2n(C[C@H]2CCCO2)c1=O
active: Potency [2] 22.4 µM

C[N+](C)(C)CC(O)CC(=O)O (stereo not drawn)
inactive: outcome [1] | Potency (7G8) | Potency (AA1029) | Potency (CP260) | Potency (CP268) | Potency (CP297) | Potency (DIV14) | Potency (ICS) | Potency (TAB165) | Potency (W2)

CC(C)(S)[C@H](N)C(=O)O
inactive: outcome [1] inactive [at 4.52 µM]

N#Cc1ccccc1-c1ccc2ncnc(NCc3cccs3)c2c1
active: Potency [2] 3.16 µM

CN1C(CC(=O)c2ccccc2)CCCC1CC(O)c1ccccc1 (stereo not drawn)
inactive: outcome [1]

CN(C)CC/C=C1\c2ccccc2CSc2ccccc21
inactive: outcome [1] | Potency (CP297)
active: Potency (W2) 1.28 µM

C=CC(C)(O)CCC=C(C)C (stereo not drawn)
inactive: outcome [3] | outcome [4] | activation [5] -2.85% and -11.4% | outcome [6] | Potency [7]

CN1CCN(c2ncnc3ccc(-c4cccc(NS(C)(=O)=O)c4)cc23)CC1
active: Potency [2] 7.94 µM

COc1ccccc1CNc1ncnc2ccc(-c3ccoc3)cc12
active: Potency [2] 0.316 µM

CN1CCCC[C@@H]1CCN1c2ccccc2Sc2ccc(S(C)=O)cc21 (stereo partly drawn)
inactive: Potency (AA1029) | Potency (CP260) | Potency (CP268) | Potency (DIV14) | Potency (DIV17) | Potency (TAB165) | Potency (W2)

CN1[C@@H]2CC[C@H]1CC(OC(=O)[C@@H](O)c1ccccc1)C2 (stereo partly drawn)
inactive: Potency [8] | Potency (7G8) | Potency (AA1029) | Potency (CP260) | Potency (CP268) | Potency (CP297) | Potency (DIV14) | Potency (DIV17) | Potency (ICS) | Potency (TAB165) | Potency (W2)

CC1=CC(=O)CC(C)(C)C1(O)/C=C/C(C)=C\C(=O)O (stereo not drawn)
inactive: outcome [3] | outcome [4] | activation [5] 1.52% | outcome [6]
active: Potency [7] 37.6 µM

COS(C)(=O)=O
inactive: activation [5] -1.66% | outcome [6]

Cc1occc(=O)c1O
inactive: Potency [7]

CC[C@@]12CCCN3CCc4c(n(c5ccccc45)C(=O)C1)[C@H]32
inactive: Potency (AA1029) | Potency (CP260) | Potency (TAB165)

CCCCCN(CCCCC)C(=O)[C@H](CCC(=O)O)NC(=O)c1ccc(Cl)c(Cl)c1
inactive: Potency [8] | Potency [9] | Potency [10]

CCCN(CCC)C(=O)[C@@H](CCC(=O)O)NC(=O)c1ccccc1
inactive: Potency [8] | Potency (7G8) | Potency (AA1029) | Potency (CP260) | Potency (CP268) | Potency (DIV14) | Potency (DIV17) | Potency (ICS) | Potency (TAB165) | Potency (W2)

C=CCc1ccccc1OC[C@H](O)CNC(C)C
inactive: Potency [8] | Potency [10]

N[C@@H](CO)C(=O)NNCc1ccc(O)c(O)c1O
inactive: Potency [9] | Potency [10] | Potency (7G8) | Potency (AA1029) | Potency (CP260) | Potency (CP268) | Potency (CP297) | Potency (DIV14) | Potency (DIV17) | Potency (ICS) | Potency (TAB165)

O[C@@](CCN1CCCCC1)(c1ccccc1)C1CCCCC1
inactive: Potency [8]

CC[C@]1(C)CC(=O)NC1=O
inactive: Potency [8] | Potency (7G8) | Potency (AA1029) | Potency (CP260) | Potency (CP268) | Potency (CP297) | Potency (DIV14) | Potency (DIV17) | Potency (ICS) | Potency (TAB165) | Potency (W2)

C[C@@](N)(Cc1ccc(O)c(O)c1)C(=O)O
inactive: Potency [8]

CN(C)[C@@H]1C(=O)C(C(N)=O)=C(O)[C@]2(O)C(=O)C3=C(O)c4c(O)ccc(Cl)c4[C@H](O)[C@H]3C[C@@H]12
active: Potency (ICS) 3.98 µM | Potency (W2) 5.36 µM
inactive: Potency [8] | Potency [9] | Potency [10] | Potency (CP268) | Potency (CP297) | Potency (DIV14) | Potency (DIV17)
